From the supplement of paper PMC10498489
The whole screen tested about 2,300 compounds, of which about 330 (14%) showed activity. Not all results are given here. Unmarked numbers belong to inactive results.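 Rule for the calls: active = median modified Z-score above 1.96; inactive = 1.96 or below.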

The compounds below were run on HepG2 Srxn1-GFP reporter cells (+30 nM CDDO-Me) (assay: Srxn1-GFP intensity median modified Z-score relative to plate median; higher = stronger NRF2 / oxidative stress reporter activation, active = hit call of the paper). Details: 10 µM; exposure time: 24h.
In short: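 HepG2 Srxn1-GFP BAC reporter cells (20,000 per well, 96-well plates) were co-exposed to an NRF2 activator at 30 nM and compound at 10 μM (≤0.1% DMSO) for 24 h in three replicate plates. After formaldehyde fixation and Hoechst staining, confocal images were analysed per cell for cytoplasmic GFP, excluding images with under 100 cells. The value is the median over replicates of the per-plate modified Z-score of GFP intensity. Scaling used 1.4826 × median absolute deviation.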
With CCCCOC(=O)c1ccc(N)cc1 [euspeclibcmpd342] the “Srxn1-GFP intensity median modified Z-score” value was 0.38. For OC[C@H]1O[C@H](OC[C@H]2O[C@@H](O)[C@H](O)[C@@H](O)[C@@H]2O)[C@H](O)[C@@H](O)[C@H]1O [euspeclibcmpd1651], the “Srxn1-GFP intensity median modified Z-score” value was -0.055. With CC1(C)C2CC[C@@]3(C)C4=C(CC(=O)C3[C@@]2(C)CC[C@@H]1O[C@@H]1OC(C(=O)O)[C@@H](O[C@@H]2OC(C(=O)O)[C@@H](O)[C@H](O)[C@H]2O)[C@H](O)[C@H]1O)C1C[C@@](C)(C(=O)O)CC[C@]1(C)CC4 (some centres not stated) [euspeclibcmpd1807] the “Srxn1-GFP intensity median modified Z-score” value was -0.547. COC(=O)C1CCN(C(=O)C(OC(=O)C2CCC(=O)NC2)C(C)C)CC1 (configuration not stated) was tested, and the “Srxn1-GFP intensity median modified Z-score” value was 0.378. With Cc1ccc(C(=O)c2ccc(CC(=O)O)n2C)cc1 [euspeclibcmpd2405] the “Srxn1-GFP intensity median modified Z-score” value was 0.508. With CC1(C)S[C@@H]2[C@H](N3C(=O)C(c4ccccc4)NC3(C)C)C(=O)N2C1C(=O)O (stereo partly drawn) [euspeclibcmpd2360] the “Srxn1-GFP intensity median modified Z-score” value was -0.502. With COc1cc2[nH]c(N3CCN(C(=O)c4ccco4)CC3)nc(=N)c2cc1OC [euspeclibcmpd1302] the “Srxn1-GFP intensity median modified Z-score” value was -0.393. In the case of CC[C@H]1OC(=O)C(C)[C@@H](O[C@H]2C[C@@](C)(OC)[C@@H](O)[C@H](C)O2)[C@H](C)[C@@H](O[C@@H]2O[C@H](C)C[C@H](N(C)C)[C@H]2O)[C@](C)(O)C[C@@H](C)CN(C)[C@H](C)[C@@H](O)[C@]1(C)O (some centres not stated) [euspeclibcmpd690], the “Srxn1-GFP intensity median modified Z-score” value is reported as 1.41. In the case of COc1ccc(-c2cc(=O)c3c(OC)c(OC)c(OC)c(OC)c3o2)cc1OC [euspeclibcmpd1435], the “Srxn1-GFP intensity median modified Z-score” value is reported as 1.9. In the case of CCOC(=O)O[C@]1(C(=O)COC(=O)CC)CCC2C3CC=C4CC(=O)C=C[C@]4(C)C3[C@@H](O)C[C@@]21C (stereo partly drawn) [euspeclibcmpd1145], the “Srxn1-GFP intensity median modified Z-score” value is reported as -0.25. CCC(C)[C@H]1O[C@]2(C=C[C@@H]1C)C[C@@H]1C[C@@H](C/C=C(\C)[C@@H](OC3C[C@H](OC)C(O[C@H]4C[C@H](OC)[C@@H](O)[C@H](C)O4)[C@H](C)O3)[C@@H](C)/C=C/C=C3\CO[C@@H]4[C@H](OC)C(C)=CC(C(=O)O1)[C@]34O)O2 (some centres not stated) [euspeclibcmpd1403] was tested, and the “Srxn1-GFP intensity median modified Z-score” value was 5.69 (active). In the case of NC(Cc1cc(I)c(Oc2cc(I)c(O)c(I)c2)c(I)c1)C(=O)O (configuration not stated) [euspeclibcmpd345], the “Srxn1-GFP intensity median modified Z-score” value is reported as -0.572. For CO[C@H]1CC(O[C@@H]2/C(C)=C/C[C@@H]3C[C@@H](C[C@]4(C=C[C@H](C)[C@@H](C5CCCCC5)O4)O3)OC(=O)C3=CC(C)[C@@H](O)[C@H]4OC/C(=C\C=C\[C@@H]2C)[C@@]34O)O[C@@H](C)C1O[C@H]1C[C@H](OC)[C@@H](O)[C@H](C)O1 (some centres not stated) [euspeclibcmpd131], the “Srxn1-GFP intensity median modified Z-score” value was 8.87 (active). For CCCCCCCCCCCCCCCC(=O)OCC(O)CO (configuration not stated) [euspeclibcmpd1622], the “Srxn1-GFP intensity median modified Z-score” value was -0.224. For CCCCC(=O)N(Cc1ccc(-c2ccccc2-c2nn[nH]n2)cc1)C(C(=O)O)C(C)C (configuration not stated) [euspeclibcmpd719], the “Srxn1-GFP intensity median modified Z-score” value was -1.02. For CC(=O)O[C@H]1C[C@@H](OC(C)=O)C(C)(C)C2CC(=O)[C@]3(C)C(CC[C@@]4(C)C(C(=O)O)OC(=O)C5OC543)[C@]21C (stereo partly drawn) [euspeclibcmpd1389], the “Srxn1-GFP intensity median modified Z-score” value was -0.386. With CO[C@@H]1[C@@H](O[C@@H]2O[C@H](C)[C@@H](O[C@H]3C[C@@](C)(O)[C@H](O)[C@H](C)O3)[C@H](N(C)C)[C@H]2O)[C@@H](CC=O)C[C@@H](C)[C@@H](O[C@H]2CC[C@H](N(C)C)[C@@H](C)O2)/C=C/C=C/C[C@H](C)OC(=O)C[C@H]1O [euspeclibcmpd581] the “Srxn1-GFP intensity median modified Z-score” value was 0.0936. CCCCNc1ccc(C(=O)OCCOCCOCCOCCOCCOCCOCCOCCOCCOC)cc1 [euspeclibcmpd1214] was tested, and the “Srxn1-GFP intensity median modified Z-score” value was 5.26 (active). C[C@@H]1CC[C@H]2C(C)(C)C3CC12CC[C@@]3(C)O (stereo partly drawn) [euspeclibcmpd1468] was tested, and the “Srxn1-GFP intensity median modified Z-score” value was -0.304. In the case of COc1cc(C(=O)O)cc(OC)c1O [euspeclibcmpd1648], the “Srxn1-GFP intensity median modified Z-score” value is reported as 0.178. NCCCC(N)C(=O)O (configuration not stated) [euspeclibcmpd2233] was tested, and the “Srxn1-GFP intensity median modified Z-score” value was -0.13. CC(=O)C1CCC2C3CC=C4C[C@@H](OC(=O)CCC(=O)O)CC[C@]4(C)C3CC[C@]12C (some centres not stated) [euspeclibcmpd854] was tested, and the “Srxn1-GFP intensity median modified Z-score” value was 1.01. C=C1CC[C@H](O)C/C1=C/C=C1\CCC[C@]2(C)C([C@H](C)/C=C/[C@H](C)C(C)C)CC[C@@H]12 (stereo partly drawn) [euspeclibcmpd112] was tested, and the “Srxn1-GFP intensity median modified Z-score” value was 2.55 (active). In the case of COc1ccc(-c2coc3c4c(c(CC=C(C)C)c(O)c3c2=O)OC(C)(C)C=C4)cc1OC [euspeclibcmpd2204], the “Srxn1-GFP intensity median modified Z-score” value is reported as -0.479. With CC1OC(n2cc(F)c(=O)[nH]c2=O)C(O)C1O (configuration not stated) [euspeclibcmpd1997] the “Srxn1-GFP intensity median modified Z-score” value was -0.334. COc1cc(C(=O)O)cc(OC)c1O was tested, and the “Srxn1-GFP intensity median modified Z-score” value was 1.18. In the case of C[C@@H]1CC[C@H]2[C@@H](C)C(O)O[C@@H]3O[C@]4(C)CC[C@@H]1[C@]32OO4 (some centres not stated) [euspeclibcmpd1251], the “Srxn1-GFP intensity median modified Z-score” value is reported as 3.33 (active). With N=c1c2c([nH]c3ccccc13)CCCC2 [euspeclibcmpd944] the “Srxn1-GFP intensity median modified Z-score” value was -0.0541. In the case of C#C[C@]1(OC(C)=O)CCC2C3CCC4=C[C@@H](OC(C)=O)CCC4C3CC[C@@]21C (some centres not stated) [euspeclibcmpd896], the “Srxn1-GFP intensity median modified Z-score” value is reported as 2.28 (active). For CC1(C)C(C(=O)O)N2C(=O)C[C@H]2S1(=O)=O (stereo partly drawn) [euspeclibcmpd473], the “Srxn1-GFP intensity median modified Z-score” value was -0.4. With O=C(NCC(O)=NO)c1ccc(Cl)cc1 [euspeclibcmpd774] the “Srxn1-GFP intensity median modified Z-score” value was 0.804. For COc1ccc(-c2cc(=O)c3cc(OC)ccc3o2)cc1 [euspeclibcmpd2272], the “Srxn1-GFP intensity median modified Z-score” value was -0.0301.
